Laboratory results from the supplement of paper PMC10849652.
About 8,800 targets were measured; listed, in parts, are those with a hit and a random draw of the rest. About 0.5% of all pairs of compound and target were hits. A number with no mark means an inactive call.

What was measured:
Experiment in all cases: log2 fold change, soluble protein after heating vs DMSO (PISA); higher = thermal stabilisation; K562 lysate, 10 uM; active = over 0.2 and 3.5 SD of the protein, either way, in both replicates (recomputed)
alvocidib = compound: CN1CC[C@H](c2c(O)cc(O)c3c(=O)cc(-c4ccccc4Cl)oc23)[C@H](O)C1 [alvocidib]
Summary of the method: (§1)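 To prepare the extract, K562 pellets were dounce-homogenised in PBS pH 7.4 with 1 mM MgCl2, giving crude material at 1 mg/mL protein. This was treated with 10 μM compound for 30 min, then heated in aliquots for 3 min over 48°C-58°C before pooling and addition of NP-40 to 0.5% at 4°C. Centrifugation at 21,000xg for 90 min left soluble protein in the supernatant, which TMTpro 16plex LC-MS/MS quantified with equalised channel sums. Results are log-two fold changes in thermal stability compared with solvent controls, from duplicates.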

Tubastatin A = compound: CN1CCc2c(c3ccccc3n2Cc2ccc(C(=O)NO)cc2)C1 [Tubastatin A]
Summary of the method: as §1

[1] = compound: CNC(=O)C1=CC=CC=C1NC2=NC(=NC=C2Cl)NC3=C(C=C(C=C3)N4CCOCC4)OC
Summary of the method: as §1

defactinib = compound: CNC(=O)c1ccc(Nc2ncc(C(F)(F)F)c(NCc3nccnc3N(C)S(C)(=O)=O)n2)cc1 [defactinib]
Summary of the method: as §1

[2] = compound: CNc1nc(-c2ccc3c(N)n[nH]c3c2)cc(N2C[C@@H](C(=O)NC3CCCCC3)CC[C@H]2C)n1
Summary of the method: as §1

encorafenib = compound: COC(=O)N[C@@H](C)CNc1nccc(-c2cn(C(C)C)nc2-c2cc(Cl)cc(NS(C)(=O)=O)c2F)n1 [encorafenib]
Summary of the method: as §1

[3] = compound: COC(=O)[C@H](CCSC)NC(=O)C1=C(C=C(C=C1)NC[C@H](CS)N)C2=CC=CC=C2
Summary of the method: as §1

alisertib = compound: COc1cc(Nc2ncc3c(n2)-c2ccc(Cl)cc2C(c2c(F)cccc2OC)=NC3)ccc1C(=O)O [alisertib]
Summary of the method: as §1

[4] = compound: COc1cc2nc(-c3cc(F)ccc3O)nc(N[C@@H]3CNC[C@H]3C(C)(C)O)c2cc1OC
Summary of the method: as §1

gefitinib = compound: COc1cc2ncnc(Nc3ccc(F)c(Cl)c3)c2cc1OCCCN1CCOCC1 [gefitinib]
Summary of the method: as §1

Sequence of UniProt Q99766 (Q99766 whole entry, looked up): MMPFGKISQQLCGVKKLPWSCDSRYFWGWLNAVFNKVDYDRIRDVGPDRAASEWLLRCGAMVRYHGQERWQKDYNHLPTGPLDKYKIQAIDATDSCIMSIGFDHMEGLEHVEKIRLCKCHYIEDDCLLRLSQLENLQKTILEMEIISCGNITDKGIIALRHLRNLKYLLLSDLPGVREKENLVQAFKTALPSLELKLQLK
Sequence of UniProt Q96N67 (Q96N67 whole entry, looked up): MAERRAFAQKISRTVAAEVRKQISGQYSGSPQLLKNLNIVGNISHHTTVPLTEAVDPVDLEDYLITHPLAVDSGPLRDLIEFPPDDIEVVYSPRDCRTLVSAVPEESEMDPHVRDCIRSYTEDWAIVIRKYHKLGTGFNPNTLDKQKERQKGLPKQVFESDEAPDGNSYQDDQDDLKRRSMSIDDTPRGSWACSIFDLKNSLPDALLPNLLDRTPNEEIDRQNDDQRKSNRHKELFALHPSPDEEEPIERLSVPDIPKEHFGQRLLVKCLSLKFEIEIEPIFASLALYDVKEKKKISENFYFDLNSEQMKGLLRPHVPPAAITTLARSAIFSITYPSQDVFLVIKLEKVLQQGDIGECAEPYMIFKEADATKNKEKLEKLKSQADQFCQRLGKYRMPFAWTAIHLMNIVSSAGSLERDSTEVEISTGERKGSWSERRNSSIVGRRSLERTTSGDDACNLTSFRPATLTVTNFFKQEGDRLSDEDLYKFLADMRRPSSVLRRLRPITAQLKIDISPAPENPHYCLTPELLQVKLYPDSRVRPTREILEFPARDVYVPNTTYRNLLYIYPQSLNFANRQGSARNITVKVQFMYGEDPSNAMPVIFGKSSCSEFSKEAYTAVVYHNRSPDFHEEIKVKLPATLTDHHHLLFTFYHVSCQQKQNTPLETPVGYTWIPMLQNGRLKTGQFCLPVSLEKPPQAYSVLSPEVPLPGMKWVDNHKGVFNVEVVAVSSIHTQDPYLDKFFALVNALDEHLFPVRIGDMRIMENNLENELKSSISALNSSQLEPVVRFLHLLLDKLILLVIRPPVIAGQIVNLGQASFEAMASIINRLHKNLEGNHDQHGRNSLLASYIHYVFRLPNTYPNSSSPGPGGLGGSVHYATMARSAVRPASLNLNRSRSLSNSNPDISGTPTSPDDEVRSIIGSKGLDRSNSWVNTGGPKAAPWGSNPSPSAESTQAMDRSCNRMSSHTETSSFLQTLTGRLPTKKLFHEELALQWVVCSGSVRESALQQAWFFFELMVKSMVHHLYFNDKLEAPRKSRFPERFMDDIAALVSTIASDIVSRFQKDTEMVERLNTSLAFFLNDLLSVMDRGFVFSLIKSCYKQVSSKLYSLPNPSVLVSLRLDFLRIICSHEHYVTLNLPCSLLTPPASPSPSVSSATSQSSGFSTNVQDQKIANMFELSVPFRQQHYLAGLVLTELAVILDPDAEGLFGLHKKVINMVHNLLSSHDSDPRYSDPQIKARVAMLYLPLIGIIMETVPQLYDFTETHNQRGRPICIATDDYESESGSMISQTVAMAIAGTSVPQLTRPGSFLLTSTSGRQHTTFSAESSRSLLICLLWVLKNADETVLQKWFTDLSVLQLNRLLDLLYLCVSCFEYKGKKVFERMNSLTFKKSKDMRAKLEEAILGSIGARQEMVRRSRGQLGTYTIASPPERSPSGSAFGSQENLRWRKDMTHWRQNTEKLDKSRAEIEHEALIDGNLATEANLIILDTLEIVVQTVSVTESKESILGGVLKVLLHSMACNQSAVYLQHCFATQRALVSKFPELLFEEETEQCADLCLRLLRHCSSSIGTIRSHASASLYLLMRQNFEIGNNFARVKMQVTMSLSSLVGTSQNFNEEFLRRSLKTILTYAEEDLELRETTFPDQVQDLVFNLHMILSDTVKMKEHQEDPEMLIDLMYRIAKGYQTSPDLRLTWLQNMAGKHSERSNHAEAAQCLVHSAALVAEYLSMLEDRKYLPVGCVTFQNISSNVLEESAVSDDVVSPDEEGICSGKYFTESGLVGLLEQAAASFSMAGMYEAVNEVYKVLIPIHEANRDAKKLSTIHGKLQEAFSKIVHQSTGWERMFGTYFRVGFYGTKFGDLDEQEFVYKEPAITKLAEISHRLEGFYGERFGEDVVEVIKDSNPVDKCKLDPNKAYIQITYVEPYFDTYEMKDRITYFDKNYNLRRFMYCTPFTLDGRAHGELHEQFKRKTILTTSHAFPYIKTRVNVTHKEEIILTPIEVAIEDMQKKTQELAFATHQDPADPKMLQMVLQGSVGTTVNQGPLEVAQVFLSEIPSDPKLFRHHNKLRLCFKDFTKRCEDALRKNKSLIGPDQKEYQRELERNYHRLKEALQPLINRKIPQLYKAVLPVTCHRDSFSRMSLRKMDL
Sequence of UniProt Q96MX0 (Q96MX0 whole entry, looked up): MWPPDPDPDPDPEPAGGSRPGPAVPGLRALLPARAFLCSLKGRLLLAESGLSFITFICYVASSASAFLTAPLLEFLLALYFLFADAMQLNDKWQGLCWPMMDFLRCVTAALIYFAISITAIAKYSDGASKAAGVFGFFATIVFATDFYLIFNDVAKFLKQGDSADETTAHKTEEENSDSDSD
Sequence of UniProt Q5RI15 (Q5RI15 whole entry, looked up): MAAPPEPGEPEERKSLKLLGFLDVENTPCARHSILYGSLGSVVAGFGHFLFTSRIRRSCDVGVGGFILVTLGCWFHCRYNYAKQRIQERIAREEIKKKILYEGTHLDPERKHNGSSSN
Sequence of UniProt Q8WWK9 (Q8WWK9 whole entry, looked up): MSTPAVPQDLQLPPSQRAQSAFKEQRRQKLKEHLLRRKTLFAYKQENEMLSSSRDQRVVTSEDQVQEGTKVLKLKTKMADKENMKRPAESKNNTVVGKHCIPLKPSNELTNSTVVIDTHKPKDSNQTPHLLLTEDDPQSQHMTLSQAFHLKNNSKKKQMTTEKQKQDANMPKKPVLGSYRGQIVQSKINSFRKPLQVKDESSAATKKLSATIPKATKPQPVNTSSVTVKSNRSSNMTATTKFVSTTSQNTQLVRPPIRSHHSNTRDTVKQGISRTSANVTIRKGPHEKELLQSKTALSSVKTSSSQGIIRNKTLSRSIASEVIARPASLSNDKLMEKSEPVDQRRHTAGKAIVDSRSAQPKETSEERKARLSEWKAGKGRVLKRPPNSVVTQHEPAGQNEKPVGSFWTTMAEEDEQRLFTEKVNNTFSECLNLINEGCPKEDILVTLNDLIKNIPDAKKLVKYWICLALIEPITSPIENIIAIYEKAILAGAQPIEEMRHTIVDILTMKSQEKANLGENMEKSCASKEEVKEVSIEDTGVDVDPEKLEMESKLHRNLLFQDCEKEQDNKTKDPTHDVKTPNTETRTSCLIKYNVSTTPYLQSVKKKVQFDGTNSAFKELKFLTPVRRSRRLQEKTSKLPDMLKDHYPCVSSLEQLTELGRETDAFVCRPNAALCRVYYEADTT
Sequence of UniProt Q6P3W2 (Q6P3W2 whole entry, looked up): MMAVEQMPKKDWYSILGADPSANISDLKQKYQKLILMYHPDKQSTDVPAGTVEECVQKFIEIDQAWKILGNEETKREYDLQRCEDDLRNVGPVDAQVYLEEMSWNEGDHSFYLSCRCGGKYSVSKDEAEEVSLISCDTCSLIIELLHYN
Sequence of UniProt Q8TB03 (Q8TB03 whole entry, looked up): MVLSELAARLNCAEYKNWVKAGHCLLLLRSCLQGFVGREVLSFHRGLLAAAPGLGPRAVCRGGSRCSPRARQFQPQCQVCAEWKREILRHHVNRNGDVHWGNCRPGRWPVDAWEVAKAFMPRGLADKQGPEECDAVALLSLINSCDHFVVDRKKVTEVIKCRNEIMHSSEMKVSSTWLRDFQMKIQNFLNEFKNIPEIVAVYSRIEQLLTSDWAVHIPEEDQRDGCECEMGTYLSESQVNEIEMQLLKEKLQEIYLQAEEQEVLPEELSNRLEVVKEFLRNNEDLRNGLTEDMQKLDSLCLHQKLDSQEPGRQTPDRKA
Sequence of UniProt Q96KC8 (Q96KC8 whole entry, looked up): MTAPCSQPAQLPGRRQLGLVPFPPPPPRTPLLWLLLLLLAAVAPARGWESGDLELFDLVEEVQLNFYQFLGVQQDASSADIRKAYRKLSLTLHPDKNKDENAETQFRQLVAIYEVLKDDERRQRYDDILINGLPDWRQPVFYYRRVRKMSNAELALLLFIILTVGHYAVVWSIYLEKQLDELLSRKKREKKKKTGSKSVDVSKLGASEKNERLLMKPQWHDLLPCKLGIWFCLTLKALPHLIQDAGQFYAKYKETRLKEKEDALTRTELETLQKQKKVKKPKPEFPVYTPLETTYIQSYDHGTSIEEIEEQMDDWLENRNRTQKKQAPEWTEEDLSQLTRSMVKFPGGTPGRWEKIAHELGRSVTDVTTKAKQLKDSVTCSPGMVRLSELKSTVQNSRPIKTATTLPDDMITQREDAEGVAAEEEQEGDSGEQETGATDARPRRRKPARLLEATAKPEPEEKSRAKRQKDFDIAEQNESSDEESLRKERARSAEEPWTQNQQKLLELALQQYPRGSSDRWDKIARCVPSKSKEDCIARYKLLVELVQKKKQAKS
Sequence of UniProt Q9NRF8 (Q9NRF8 whole entry, looked up): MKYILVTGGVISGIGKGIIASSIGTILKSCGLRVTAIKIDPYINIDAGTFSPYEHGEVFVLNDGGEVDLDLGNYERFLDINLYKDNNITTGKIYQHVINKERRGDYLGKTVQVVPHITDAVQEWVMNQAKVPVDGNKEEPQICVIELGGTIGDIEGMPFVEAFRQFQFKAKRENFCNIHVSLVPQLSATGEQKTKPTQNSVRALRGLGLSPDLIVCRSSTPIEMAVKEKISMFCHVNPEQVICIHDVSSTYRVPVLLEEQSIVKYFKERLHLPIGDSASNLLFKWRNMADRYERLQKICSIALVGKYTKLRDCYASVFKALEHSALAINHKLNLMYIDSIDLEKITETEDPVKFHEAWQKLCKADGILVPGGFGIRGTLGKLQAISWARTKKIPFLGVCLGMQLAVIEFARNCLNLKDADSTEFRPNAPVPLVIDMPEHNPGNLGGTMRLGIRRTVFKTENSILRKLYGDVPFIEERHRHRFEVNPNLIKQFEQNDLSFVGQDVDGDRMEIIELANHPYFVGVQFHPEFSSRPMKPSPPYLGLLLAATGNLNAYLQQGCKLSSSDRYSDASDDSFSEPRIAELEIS

Target	log2 fold change (alvocidib)	log2 fold change (Tubastatin A)	log2 fold change [1]	log2 fold change (defactinib)	log2 fold change [2]	log2 fold change (encorafenib)	log2 fold change [3]	log2 fold change (alisertib)	log2 fold change [4]	log2 fold change (gefitinib)
DDX4 (UniProt Q9NQI0)	-0.234	-0.173	-0.05	-0.058	-0.116	-0.047	-0.02	0.032	-0.007	0.021
CHMP4A isoform 2 (UniProt Q9BY43)	-0.096	0.048	-0.01	0.007	0.039	0.026	-0.001	0.028	0.043	0.041
COX7B (UniProt P24311)	0.013	0.02	0.112	0.042	-0.014	-0.022	0.315 (active)	0.028	0.018	-0.139
CLASP1 (UniProt Q7Z460)	-0.057	-0.032	-0.005	-0.037	-0.006	0.058	0.009	0.036	-0.001	0.018
CIAO2A (UniProt Q9H5X1)	0.034	0.04	0	-0.002	0.109	0.026	-0.052	0.089	0.009	0.088
DOCK7 (UniProt Q96N67)	0.007	-0.238	0.006	-0.014	-0.035	0.006	0.038	0.032	0.026	0.017
DNAJC24 (UniProt Q6P3W2)	0.079	0.001	-0.017	0.009	-0.088	0.037	-0.027	-0.017	-0.006	-0.038
CTPS2 (UniProt Q9NRF8)	-0.01	0.015	-0.009	0.01	-0.006	0.01	-0.043	-0.017	0.011	0.011
CNP (UniProt P09543)	-0.005	-0.06	0.011	0.028	-0.03	0.02	-0.003	0.029	0	-0.025
COG4 (UniProt Q9H9E3)	0.028	-0.131	0.025	0.029	-0.003	0.079	0.011	0.016	0.022	0.009
CKAP2 (UniProt Q8WWK9)	-0.059	-0.009	0.071	-0.075	0.028	0.097	-0.092	-0.044	0.049	0.06
CMPK2 (UniProt Q5EBM0)	-0.046	0.005	0.018	0.027	-0.006	0.01	0.028	-0.026	0.018	-0.022
DDX20 (UniProt Q9UHI6)	0.042	-0.213	-0.001	-0.03	-0.026	0.076	0.01	0.016	-0.006	0.025
DFFB (UniProt O76075)	-0.042	-0.007	-0.022	-0.033	-0.022	-0.012	0.015	-0.006	0.011	0.231 (active)
CSDE1 isoform 4 (UniProt O75534)	0	-0.104	0.01	0	-0.014	-0.008	0.209 (active)	0.004	-0.021	-0.014
COG6 (UniProt Q9Y2V7)	0.026	-0.062	0.059	-0.028	0.059	-0.026	0.034	0.016	-0.017	0.006
DMXL1 (UniProt Q9Y485)	0.01	-0.014	0.019	0.024	0.012	0.055	-0.015	-0.031	0.009	0.038
COQ9 (UniProt O75208)	0.002	-0.041	-0.035	0.023	0.136	-0.021	0.024	0.026	0.025	-0.012
COX20 isoform 2 (UniProt Q5RI15)	0.102	-0.012	0.01	-0.007	0.06	-0.103	0.022	0.001	-0.033	-0.009
CTPS1 (UniProt P17812)	0.006	-0.101	-0.021	0	-0.048	0.016	0.038	-0.019	-0.001	-0.015
CNOT2 (UniProt Q9NZN8)	-0.003	-0.046	-0.002	0.001	-0.027	-0.002	0.013	-0.025	0.008	0.011
CHORDC1 (UniProt Q9UHD1)	0.033	0.004	0.007	0	-0.002	-0.029	-0.018	-0.012	-0.008	-0.026
CLUH, A0A494C0R8	0.076	-0.08	-0.015	-0.184	-0.049	-0.089	0.054	-0.05	0.005	0.138
DMAC2L (UniProt Q99766)	0.029	0	-0.056	0.022	0.018	0.016	-1.03 (active)	0.074	0.031	0.061
DGCR8 (UniProt Q8WYQ5)	0.009	-0.115	-0.009	-0.046	0.042	0.018	0.081	0.022	0.027	-0.034
CMTM3 (UniProt Q96MX0)	-0.007	-0.231	0.04	-0.022	0.061	-0.011	0.064	-0.099	-0.036	-0.123
CKS1B (UniProt P61024)	0.117	-0.001	0.032	0.075	-0.055	0.04	-0.014	-0.031	-0.024	0.071
CLP1 (UniProt Q92989)	-0.103	-0.179	0.004	0.071	-0.037	0.02	0.023	-0.002	0.031	0.033
CXorf38 (UniProt Q8TB03)	0	0.039	0.04	-0.012	-0.016	0.02	-0.012	-0.021	-0.058	-0.056
DNAJC1 (UniProt Q96KC8)	0.016	-0.053	0.013	0.06	-0.059	0.056	-0.257	0.038	-0.104	0.041
